High-throughput results as filed in PubChem BioAssay.
Shown are actives, neighbours in structure and some others; about 6.7% of the full set was active somewhere.
T cruzi growth-1: T. cruzi intracellular proliferation inhibitors, primary screen, cell-based, beta-gal Tulahuen parasites, NIH3T3 host, luminescence. AID 624255, 2012. 77,000 compounds, 5.9% hits. T. cruzi beta-gal in NIH3T3, GalScreen luminescence, 90 h. inhibition, % at 8.34 µM;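 active = mean inhibition above about 93%, with at least 55% of replicates each passing it, limit read from the data, passing the limit was not always enough; inconclusive = only one of those two conditions holds; inactive = neither condition holds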
C diff growth: C. difficile growth inhibitors, primary screen, HTS | Clostridium difficile clinical isolate growth, OD600, 24 h; hits give low values | growth activity, negative = inhibition, % at 16 µg/mL (by protocol) | 86,000 compounds, 0.25% hits;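 active = mean growth activity at or below -80% and every replicate also at or below -80%; inconclusive = mean at or below -80% but some replicate above -80%; inactive = mean growth activity above -80%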;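 note: 0% = DMSO wells and -100% = levofloxacin 16 µg/mL wells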
Pf Dd2 growth: P. falciparum Dd2 growth inhibitors, primary screen, SYBR Green fluorescence, single dose replicates | 72 h; hits give low values | activity change, % at 10 µM | 94,000 compounds, 2.3% hits; in the data active = activity change below about -80%; inconclusive = no clear call, values can overlap the other calls
T cruzi growth-2: T. cruzi intracellular proliferation inhibitors, confirmation, cell-based, NIH3T3 host, beta-gal parasite, luminescence, cherry-pick. AID 651739, 2012. shares compounds with T cruzi growth-1. T. cruzi beta-gal in NIH3T3, GalScreen luminescence, 90 h. 5,600 compounds, 72% hits. inhibition, % at 8.35 µM;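 active = mean replicate inhibition above about 95% and at least 55% of replicates individually reaching it, limit read from the data; inconclusive = only one of the two criteria is met; inactive = neither criterion is met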
T cruzi growth-3: inhibitors of intracellular T. cruzi replication, confirmation, NIH3T3 host cells, beta-gal parasites, cherry-pick, set 2; 5,600 compounds, 21% hits; inhibition, % at 2.09 µM; shares compounds with T cruzi growth-1; T. cruzi beta-gal in NIH3T3, GalScreen luminescence, 90 h;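 active = mean inhibition above about 95%, with at least 55% of replicates also reaching it, limit read from the data; inconclusive = meets just one of the two conditions; inactive = meets neither condition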;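 note: plate controls were neutral control median for no effect and positive control median for full effect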
3T3 cytotox: cytotoxicity in mouse NIH/3T3 fibroblasts, confirmation, cytotoxicity control for T. cruzi proliferation inhibitor project, cell-based, cherry-pick, single point; shares compounds with T cruzi growth-1; NIH/3T3 viability, CellTiter-Glo ATP luminescence, 90 h; cytotoxicity (signal decrease), % at 8.35 µM; 5,600 compounds, 14% hits; AID 651742, 2012;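 active = mean signal decrease across replicates above about 35% based on untreated-well scatter, with enough replicates individually passing, limit read from the data; inconclusive = no rule stated though some were filed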;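 note: 0% = median of neutral control wells and 100% = median of positive control wells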
3T3 cytotox 2: NIH/3T3 fibroblast cytotoxicity, confirmation, cytotoxicity control, cell-based, cherry-pick, single point, set 2; shares compounds with T cruzi growth-1; NIH/3T3 viability, CellTiter-Glo ATP luminescence, 90 h; 5,600 compounds, 56% hits; AID 651744, 2012; inhibition, % at 24.9 µM;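 active = mean loss of cell viability signal at or above a set limit, and enough replicates individually reaching it; inconclusive = meets only the mean limit or only the replicate share; inactive = meets neither condition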;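 note: 0% = median of neutral control wells and 100% = median of positive control wells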
* marks the source's active call; other numbers are inactive results.

CC(C)NC(=O)Nc1ccc2c(c1)CC(=O)N([C@@H](C)CO)C[C@H](C)[C@H](CN(C)C(=O)NC(C)C)O2 was read as T cruzi growth-1 -9.6, C diff growth 2.2 and Pf Dd2 growth 19.7.
For COc1ccc(-c2cnc3c(c2)C(=O)N([C@@H](C)CO)C[C@H](C)[C@@H](CN(C)S(=O)(=O)c2ccc(OC)cc2)O3)cc1 the results were T cruzi growth-1 105.5*, Pf Dd2 growth -36.5, T cruzi growth-2 104.4*, T cruzi growth-3 57.6, 3T3 cytotox 8.9 and 3T3 cytotox 2 inconclusive.
For Cc1ccc(S(=O)(=O)Nc2ccc3c(c2)C(=O)N([C@H](C)CO)C[C@H](C)[C@@H](CN(C)C(=O)Nc2ccc(C(F)(F)F)cc2)OCCCC[C@@H](C)O3)cc1 the results were T cruzi growth-1 100.5*, C diff growth -7.3, Pf Dd2 growth -54.2, T cruzi growth-2 104.8*, T cruzi growth-3 72.4, 3T3 cytotox 1.3 and 3T3 cytotox 2 16.5.
`C[C@H]1CN([C@@H](C)CO)C(=O)c2c(c3ccccc3n2C)-c2ccccc2CO[C@@H]1CN(C)S(=O)(=O)c1ccc(C#N)cc1` gave T cruzi growth-1 55.7 and Pf Dd2 growth -72.7.
COc1ccc(S(=O)(=O)Nc2ccc3c(c2)C(=O)N([C@@H](C)CO)C[C@H](C)[C@H](CN(C)S(=O)(=O)c2ccc(Cl)cc2)OCCCC[C@@H](C)O3)cc1 was read as T cruzi growth-1 98.8*, C diff growth 5.0, Pf Dd2 growth -60.9, T cruzi growth-2 103.8*, T cruzi growth-3 84.3, 3T3 cytotox 9.7 and 3T3 cytotox 2 -22.9.
Screening O=C(C[C@@H]1CC[C@@H](NC(=O)CN2CCOCC2)[C@H](CO)O1)NC1CCCCC1 returned T cruzi growth-1 -67.2 and Pf Dd2 growth 19.6.
CO[C@H]1CC[C@H]2CCN(C)C(=O)[C@@H](C)[C@H](OC)CN(C)C(=O)c3cc(C#N)ccc3OC[C@H]1O2 was read as T cruzi growth-1 1.2 and Pf Dd2 growth 15.5.
C[C@@H]1CN([C@@H](C)CO)C(=O)c2c(c3ccccc3n2C)-c2ccccc2CO[C@H]1CN(C)S(=O)(=O)c1ccc(Cl)cc1 was read as T cruzi growth-1 78.4 and Pf Dd2 growth -75.2.
`Cc1noc(C)c1S(=O)(=O)N(C)C[C@H]1OCc2ccccc2-c2ccccc2C(=O)N([C@@H](C)CO)C[C@@H]1C` gave T cruzi growth-1 -40.0, C diff growth -2.9 and Pf Dd2 growth 40.0.
For C/C=C/c1ccc([C@H]2[C@@H](CO)N(C(C)=O)[C@@H]2CNC(=O)c2ccccc2)cc1 the results were T cruzi growth-1 104.3*, C diff growth 0.4, Pf Dd2 growth 4.9, T cruzi growth-2 97.5*, T cruzi growth-3 -87.1, 3T3 cytotox -23.9 and 3T3 cytotox 2 -31.3.
Screening CCCN1C[C@H](C)[C@@H](OC)CN(C)C(=O)c2ccc(NC(=O)c3cccc(OC)c3)cc2OC[C@H]1C returned T cruzi growth-1 -26.4, C diff growth -2.8 and Pf Dd2 growth -25.3.
Screening C[C@H]1CN([C@@H](C)CO)C(=O)c2cccc(NC(=O)c3nc4ccccc4s3)c2O[C@H]1CN(C)Cc1ccc(C(F)(F)F)cc1 returned T cruzi growth-1 inconclusive, Pf Dd2 growth inconclusive, T cruzi growth-2 110.3*, T cruzi growth-3 64.9, 3T3 cytotox 33.7 and 3T3 cytotox 2 96.2*.
For CCCNC(=O)N1CC2(CCN(Cc3ccccn3)CC2)c2c(n(C)c3cc(OC)ccc23)[C@H]1CO the results were C diff growth 0.3 and Pf Dd2 growth -59.7.
CC(C)CC#Cc1ccc2c(c1)O[C@@H](CN(C)S(=O)(=O)c1cccc(F)c1)[C@@H](C)CN([C@H](C)CO)S2(=O)=O was read as T cruzi growth-1 120.0*, C diff growth 19.2, Pf Dd2 growth -3.8, T cruzi growth-2 90.1, T cruzi growth-3 99.7*, 3T3 cytotox 17.6 and 3T3 cytotox 2 57.1*.
Screening CCC(=O)N(C)C[C@@H]1Oc2cc(C#CCC3CCCC3)ccc2S(=O)(=O)N([C@H](C)CO)C[C@@H]1C returned T cruzi growth-1 105.4*, C diff growth 4.0, Pf Dd2 growth -55.3, T cruzi growth-2 107.0*, T cruzi growth-3 86.6, 3T3 cytotox 4.5 and 3T3 cytotox 2 97.3*.
`O=C(C[C@@H]1CC[C@@H]2[C@H](COC[C@@H](O)CN2C(=O)c2cccnc2)O1)NCc1ccc(Cl)cc1` gave T cruzi growth-1 -1.4, C diff growth -2.8 and Pf Dd2 growth 10.5.
O=C(Nc1ccc2c(c1)[C@@H]1C[C@H](CC(=O)N3CCc4ccccc4C3)O[C@@H](CO)[C@@H]1O2)Nc1ccccc1F was read as C diff growth 4.3 and Pf Dd2 growth -27.1.
`CN1c2ccc(-c3ccc(F)cc3)cc2[C@@H]2[C@@H](CCN2C(=O)c2ccccn2)[C@H]1CO` gave T cruzi growth-1 35.2, C diff growth -5.8 and Pf Dd2 growth -6.8.
Screening CN1CCN(C(=O)C[C@H]2C[C@H]3c4cc(NC(=O)Nc5ccccc5F)ccc4O[C@H]3[C@@H](CO)O2)CC1 returned T cruzi growth-1 -30.2, C diff growth -1.2 and Pf Dd2 growth -8.4.
CC(C)C(=O)Nc1ccc2c(c1)C(=O)N(C)[C@@H]1CC[C@@H](CC(=O)NCc3ccc(F)cc3)O[C@@H]1CO2 was read as T cruzi growth-1 96.0*, C diff growth 3.3, Pf Dd2 growth 3.6, T cruzi growth-2 48.6, T cruzi growth-3 -12.7, 3T3 cytotox 16.7 and 3T3 cytotox 2 -14.9.
For C[C@@H]1CCCCO[C@H](CN(C)Cc2ccncc2)[C@H](C)CN([C@H](C)CO)C(=O)c2cc(NC(=O)c3ccccc3)ccc2O1 the results were T cruzi growth-1 40.4, C diff growth -4.6 and Pf Dd2 growth 7.6.
Screening COc1cccc(-c2ccc([C@H]3[C@@H](CO)N4CCCCN(C(=O)c5ccc6c(c5)OCO6)C[C@@H]34)cc2)c1 returned T cruzi growth-1 94.6, C diff growth 2.9 and Pf Dd2 growth 24.6.
